Hits are enriched below; roughly 2.4% of the tested compounds scored in any of these assays.
POLI inh = DNA polymerase iota (human) inhibition; Q9UNA4; Pol iota fluorescent replication assay, 10 min; Potency, µM (top dose mostly 115 µM), without a hit: at the top dose activity, negative = inhibition, usual class: inhibitors; 1% of 390,000 active
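Pol iota at 10 nM preincubated 15 min with compounds at room temperature; reaction started with fluorescent substrate, 50 nM final. Fluorescence read kinetically at 0 and 10 min; buffer-only wells as negative control.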
WRN helicase inh = WRN helicase (human) inhibition; WRN helicase unwinding, fluorescent forked duplex, kinetic; Potency, µM (series often up to 114 µM), without a hit: top-dose activity change, negative = inhibition, usual class: inhibitors; 0.46% of 360,000 active; further: on the % scale 0 is the no-effect control and ±100 the full control effect; nearly all actives have a fitted effect of over 55% in size
Target sequence (Q14191 whole entry, looked up): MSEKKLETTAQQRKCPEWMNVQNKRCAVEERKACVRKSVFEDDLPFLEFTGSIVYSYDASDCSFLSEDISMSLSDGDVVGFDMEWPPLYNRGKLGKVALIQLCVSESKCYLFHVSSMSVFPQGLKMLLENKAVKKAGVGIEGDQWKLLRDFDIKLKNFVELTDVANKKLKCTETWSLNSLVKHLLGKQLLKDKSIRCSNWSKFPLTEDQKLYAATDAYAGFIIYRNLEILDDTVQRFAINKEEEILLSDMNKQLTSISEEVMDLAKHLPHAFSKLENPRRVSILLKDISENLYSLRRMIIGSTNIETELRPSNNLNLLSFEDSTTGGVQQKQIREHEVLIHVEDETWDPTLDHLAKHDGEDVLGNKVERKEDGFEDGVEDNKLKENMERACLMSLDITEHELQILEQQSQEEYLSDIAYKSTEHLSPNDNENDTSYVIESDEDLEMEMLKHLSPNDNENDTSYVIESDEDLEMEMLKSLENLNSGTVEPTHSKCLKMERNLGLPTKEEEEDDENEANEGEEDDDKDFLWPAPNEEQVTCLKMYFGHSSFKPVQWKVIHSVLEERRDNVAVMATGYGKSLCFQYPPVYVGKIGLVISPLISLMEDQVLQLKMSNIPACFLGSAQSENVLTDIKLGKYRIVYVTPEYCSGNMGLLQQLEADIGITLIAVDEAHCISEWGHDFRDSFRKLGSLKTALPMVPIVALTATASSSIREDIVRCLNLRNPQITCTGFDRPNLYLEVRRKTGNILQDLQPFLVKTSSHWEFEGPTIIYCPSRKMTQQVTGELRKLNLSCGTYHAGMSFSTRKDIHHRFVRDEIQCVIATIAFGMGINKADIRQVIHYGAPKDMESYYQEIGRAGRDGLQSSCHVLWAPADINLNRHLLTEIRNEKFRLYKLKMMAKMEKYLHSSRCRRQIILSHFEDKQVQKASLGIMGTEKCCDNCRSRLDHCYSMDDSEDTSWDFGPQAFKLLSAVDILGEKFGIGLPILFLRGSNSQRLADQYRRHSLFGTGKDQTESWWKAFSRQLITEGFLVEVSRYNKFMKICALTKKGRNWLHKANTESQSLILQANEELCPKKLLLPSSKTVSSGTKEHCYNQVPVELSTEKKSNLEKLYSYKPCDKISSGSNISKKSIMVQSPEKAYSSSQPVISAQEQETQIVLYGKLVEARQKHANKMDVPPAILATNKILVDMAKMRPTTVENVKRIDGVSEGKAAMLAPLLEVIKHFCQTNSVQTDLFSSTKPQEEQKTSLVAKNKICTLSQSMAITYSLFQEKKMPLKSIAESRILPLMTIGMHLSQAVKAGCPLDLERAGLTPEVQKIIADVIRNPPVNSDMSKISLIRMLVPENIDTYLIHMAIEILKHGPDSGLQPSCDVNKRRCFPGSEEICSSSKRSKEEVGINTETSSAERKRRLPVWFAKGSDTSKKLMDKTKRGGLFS
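Kinetic fluorescence helicase assay: unwinding of a quenched forked DNA duplex (100 nM final) with 2 mM ATP final raises red fluorescence (525/598 nm). Compounds sat 15 min at room temperature with 20 nM WRN beforehand.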
POLB inh = DNA polymerase beta (human) inhibition; AID 485314; Potency, µM (highest dose often 114 µM), inactives show at the top dose activity change, negative = inhibition, most hits filed as inhibitors; 1.3% of 340,000 active; P06746; Pol beta primer extension/strand displacement, fluorescence kinetic; further: on the % scale 0 is the no-effect control and ±100 the full control effect
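Pol beta (10 nM) and compounds were preincubated 15 min at room temperature, then 50 nM substrate (final) started primer extension/strand displacement. Reads were taken at 0 and 10 min; concentration-response data were fitted to a four-parameter Hill equation.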
Pol kappa inh = blocks human DNA polymerase kappa activity. 0.53% of 400,000 active. purified Pol kappa, fluorescent DNA synthesis assay, 10 min. AID 588579. Potency, µM (doses to about 107 µM), for the others: at the top dose activity, negative = inhibition, actives largely listed as inhibitors; further: on the % scale 0 is the no-effect control and ±100 the full control effect
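Activity was followed as the change in fluorescence between reads at 0 and 10 min after starting the reaction with 50 nM substrate. Beforehand, 10 nM polymerase had been preincubated with compound for 15 min at room temperature.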
POLH inh = inhibitors of human DNA polymerase eta; Q9Y253; recombinant Pol eta, fluorescent DNA replication assay; Potency, µM (doses to about 114 µM), inactives show top-dose activity change, negative = inhibition, hits mostly inhibitors; 1.2% of 390,000 active; AID 588591; further: on the % scale 0 is the no-effect control and ±100 the full control effect
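Pol eta (10 nM) was preincubated with compounds for 15 min at room temperature, after which fluorescent replication substrate (50 nM final) was added to start the reaction. Fluorescence was read kinetically at 0 and 10 min.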
FEN1 inhibitor = blocks human flap endonuclease 1. Potency, µM (top dose mostly 114 µM), for inactives: at the top dose activity change, negative = inhibition, actives largely listed as inhibitors. AID 588795. 0.35% of 390,000 active. Recombinant FEN1 flap cleavage, fluorescence, 15 min. P39748; further: on the % scale 0 is the no-effect control and ±100 the full control effect; nearly all actives have a fitted effect of over 65% in size
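Nuclease activity of 10 nM FEN1 was measured after 15 min of room-temperature exposure to titrated compounds, by adding 50 nM flap substrate and reading plates at 0 and 15 min.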
* hit, by the source's call; ? = inconclusive; nt = no result given; ! = a repeat was not active; [ ] = dose if it differs, or a comment. The call rests on the fitted dose curve; in most records, active means well fitted curve in the direction sought with a large enough effect; inconclusive means small, poorly fitted or top-dose-only effect, or another doubt; inactive means no such curve, though single readings can be large; an effect the other way counts as inactive or inconclusive. Potency means the concentration at half of the fitted maximal effect.

SMILES	POLI inh	WRN helicase inh	POLB inh	Pol kappa inh	POLH inh	FEN1 inhibitor
CC(=O)OCON[N+]([O-])=NC(C)C	24%	nt	nt	-11%	nt	-14%
CCN(CC)C(=O)c1ccc(COc2ccc(Cl)c(C)c2)o1	27%	-4%[57.1 µM]	89µM*	0%	-22%	-2%
C=Cc1ccc(Cn2ccn(-c3ccc(F)c(F)c3)c(=O)c2=O)cc1	0%	nt	-7%	0%	-2%	4%
CC(=O)N(c1ccc2oc(=O)sc2c1)S(=O)(=O)c1ccc(C(=O)O)cc1	3.5µM*	?	-16%	?	35µM*	-20%
O=C1CC(NS(=O)(=O)c2ccc([N+](=O)[O-])cc2)CN1c1ccc2c(c1)OCCO2 (configuration not stated)	17%	-2%	nt	-8%	2%	-5%
O=C(Nc1ncc([N+](=O)[O-])s1)c1ccccc1Br	28µM*	-12%	?	?	50µM*	15%
CCc1ccc(-c2nc(CS(=O)CC(=O)NCc3ccco3)c(C)o2)cc1 (configuration not stated)	12%	-5%	?	-10%	89µM*	13%
COc1cc(OC)cc(C(=O)NCc2ccc3c(c2)CCN3C(=O)c2ccccc2)c1	17%	nt	-19%	-6%[60.1 µM]	-22%	0%
Oc1ccc(-c2csc(Nc3ccccn3)n2)cc1O	?	-10%[11.6 µM]	7.9µM*	?	18µM*	-24%
O=[N+]([O-])c1ccccc1S(=O)(=O)N1CCSCC1	17%	4%	nt	2%	89µM*	-15%
Cc1cc(C(=O)COC(=O)c2cc(O)c3ccccc3c2O)c(C)n1CC1CCCO1 (configuration not stated)	53%	?	45µM*	-17%	-26%	?
O=C(COc1cccnc1[N+](=O)[O-])c1ccc(Cl)s1	11µM*	?	32µM*	79µM*	45µM*	?
COc1ccc(CC(=O)Nc2cccc(-c3ccc4nnc(C)n4n3)c2)cc1	15%	0%	51%	-13%	-2%	5%
COc1ccc(CCn2c(C)ccc2C)cc1OC	nt	nt	-1%	nt	nt	nt
Cc1nc(NC(=O)CCl)sc1C(=O)N(C)C	-8%	2%	21%	-1%	9%	-4%
CCOCCCNC(=O)/C(C#N)=C/c1ccc(C(=O)OC)cc1	-12%	-5%	2%	-12%	1%	-11%
COc1cc(OC)cc(C(=O)N[C@H](C(=O)OCC(=O)Nc2sccc2C#N)C(C)C)c1	?	-5%[11.6 µM]	?	?	50µM*	-7%
Cc1ccccc1-n1c(SC/C(O)=C(\C#N)c2nc3ccccc3[nH]2)nnc1-c1ccncc1	?	-16%	?	-31%	?	-11%
Cc1ccc(CNC(=O)c2nnn(CC(=O)Nc3cc(C)ccc3C)c2N)cc1	-6%	nt	7.9µM*	-21%	-12%	-2%
Cc1cc(Nc2ccccc2Cl)n2nc(-c3ccco3)nc2n1	14%	nt	6%	0%[60.1 µM]	7%	2%
COC(=O)c1[nH]c2c(c1C)C(=O)CC(c1cccc(OC)c1)C2 (configuration not stated)	?	-15%	45µM*	-22%	-5%	-1%
O=C(Cc1cccs1)N/N=C/C=C\c1ccco1	?	?	?	?	50µM*	-1%
O=C(COC(=O)CNC(=O)c1ccc(-c2ccccc2)cc1)NCc1ccco1	70%	-14%	8.9µM*	-10%	-22%	1%
CC1CCN(S(=O)(=O)c2ccc(NC(=O)Cn3nnc(-c4ccccc4)n3)cc2)CC1	?	-14%	40µM*	-1%	-11%	13%
CCc1cc2c(=O)c(-c3nc4ccccc4n3C)c(COCC(=O)O)oc2cc1O	25%	-6%	1%	-7%	-15%	6%
SMILES	POLI inh	WRN helicase inh	POLB inh	Pol kappa inh	POLH inh	FEN1 inhibitor
Cc1csc2c(=O)sc(NC(=O)c3ccco3)nc12	6%	0%	?	-11%	40%	-14%
Cc1cnc(CNc2ncncc2-c2ccccc2C(F)(F)F)cn1	nt	nt	nt	-7%[60.1 µM]	nt	nt
O=C1CC(c2ccco2)Sc2nc3ccccc3n21 (configuration not stated)	20µM*	?	-2%	50µM*	7%	-12%
Cc1ccc(C2=NN=C(NC(=O)CSc3nnc4c5ccccc5n(C)c4n3)SC2)cc1	-17%	-16%	35µM*	-7%	?	3%
O=C(O)COc1ccccc1/C=N/Nc1ccc(S(=O)(=O)Nc2ccc(Cl)cc2)cc1[N+](=O)[O-]	?	?	?	?	28µM*	?
COCCOC(=O)C1=C(C)NC(=O)NC1c1cn(-c2ccccc2)nc1-c1ccccc1 (configuration not stated)	52%	nt	?	-12%	-13%	-4%
CCN(Cc1cccc(S(=O)(=O)O)c1)c1ccc(C(=C2C=CC(=[N+](CC)Cc3cccc(S(=O)(=O)O)c3)C=C2)c2ccccc2S(=O)(=O)[O-])cc1	?	nt	nt	7.9µM*	nt	32µM*
COC/C=C/C1=CC2=CC(=O)C(C)(OC(=O)c3cnc4ccccc4n3)C(=O)C2=CN1c1ccc(CO)cc1 (configuration not stated)	nt	nt	1.8µM*	nt	nt	nt
O=C(OCc1cc(=O)n2nc(-c3cccs3)sc2n1)c1cccc(F)c1	?	nt	18µM*	-3%	?	12%
O=C(C[n+]1ccccc1Cl)c1ccc(Br)cc1	?	nt	nt	-30%	nt	-1%
Cc1cc[n+](CCC2CCCCC2)c2ccccc12	38%	nt	nt	5%	nt	3%
COc1cc(/C=C/[N+](=O)[O-])ccc1OCc1cccc(C(=O)O)c1	?	20µM*	32µM*	25µM*	32µM*	50µM*
O=[N+]([O-])c1ccc(C=NNC(=S)Nc2ccc(F)cc2)cc1	17%	-2%	nt	6%	-13%	4%
Cc1c(-c2ccc(Cl)cc2)oc(=O)c2c(N)n(-c3ccccc3)nc12	-4%	-32%	13µM*	-13%	?	-9%
O=C(NNC(=O)c1ccc(NC(=O)c2ccccc2)cc1)Nc1ccccc1	40µM*	-31%	11µM*	?	?	0%
COc1c(O)cc2c(c1O)[C@@H]1O[C@H](CO)[C@@H](O)[C@H](O)[C@H]1OC2=O	25%	-1%	21%	1%	2%	19%
Cc1ccc(-c2ccc(CCC(=O)O)n2-c2ccc(C)c(Cl)c2)cc1	16%	nt	?	0%	6%	8%
Cc1ccc2occ(CC(=O)N(Cc3ccccc3Cl)C3CCS(=O)(=O)C3)c2c1 (configuration not stated)	-1%	nt	-13%	-15%	-16%	7%
COc1ccccc1N1CC(C(=O)Nc2ccc(S(=O)(=O)N3CCCC3)cc2)CC1=O (configuration not stated)	?	2%	nt	-2%	-6%	-7%
